According to the supplement of paper PMC6953052:
Where “and” joins values, the source holds several entries; their conditions need not be identical. Identical values can stand only once. ± gives the standard deviation of the averaged measurements. Over roughly 1,700 compounds, “fraction of GFP-LC3-positive cells (≥5 vesicles/cell)” has its median near 0.058; the highest 2% begin near 0.59. What follows is part of a selection rich in the highest values, with near analogues and random picks from the rest.

test system: CbCln3 +/+ GFP-LC3 cerebellar neuronal cells; assay: fraction of GFP-LC3-positive cells (≥5 vesicles/cell); higher = more autophagosome accumulation
Method in brief: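 Wild-type or mutant CbCln3 cerebellar cells stably expressing GFP-LC3 were plated at 2 × 10^3 per well in 384-well plates and received ~50 nL of compound in DMSO by pin transfer, in duplicate, for 24 h at 33 °C. Hoechst 33342 and LysoTracker Red were added for the last 30 min, after which cells were fixed in 3.2% PFA and three fields per well were imaged at 10×. CellProfiler counted GFP-LC3 vesicles per cell, and out-of-focus images were excluded. The reported value is the fraction of cells reaching a vesicle-count cutoff of 5 or more, averaged over duplicates.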

`CCCCC/C=C\C/C=C\C/C=C\C=C\[C@@H](O)CCCC(=O)O` and `CCCCCCCC/C=C\CCCCCCCC(N)=O` are within error of each other in “fraction of GFP-LC3-positive cells” value: 0.0555 ± 0.014 for the first, 0.0449 for the second.

First: Oc1cc2c(cc1O)CN(C(=S)NCCc1ccc(Cl)cc1)CCC2 [capsazepine]
Second: Cl.Clc1ccc(Cn2c(CN3CCCC3)nc3ccccc32)cc1 [Clemizole hydrochloride]
The “fraction of GFP-LC3-positive cells” value of the first is higher: 0.197 for the first, 0.063 for the second.

First: O=C(Nc1ccccc1)c1cc([N+](=O)[O-])ccc1Cl
Second: COC(=O)Nc1nc2cc(C(=O)c3ccccc3)ccc2[nH]1 [Mebendazole]
The “fraction of GFP-LC3-positive cells” value of the first is lower: 0.0781 for the first, 0.619 for the second.

First: CCC(=O)[C@@]1(C)[C@H](C)C[C@H]2[C@@H]3CCC4=CC(=O)C=C[C@]4(C)[C@H]3[C@@H](O)C[C@@]21C [Rimexolone]
Second: COc1ccc2c(c1)C(=O)N(CCc1ccc(S(=O)(=O)NC(=O)NC3CCCCC3)cc1)C(=O)C2(C)C [Gliquidone]
The “fraction of GFP-LC3-positive cells” value of the first is lower: 0.0676 for the first, 0.0709 for the second.

Compared with `CCCCNc1cc(C(=O)O)cc(S(N)(=O)=O)c1Oc1ccccc1` [Bumetanide], `O=C(/C=C/c1ccc(O)c(O)c1)OCCc1ccccc1` is higher in “fraction of GFP-LC3-positive cells” value: 0.0472 for the first, 0.624 for the second.

Compared with `C[C@@H](O)[C@H]1C(=O)N2C(C(=O)O)=C(SCCNC=N)C[C@H]12` [Imipenem], `CCCSc1ccc2[nH]c(NC(=O)OC)nc2c1` [Albendazole] is higher in “fraction of GFP-LC3-positive cells” value: 0.032 for the first, 0.548 for the second.

Going from `CCCCCN(CCCCC)C(=O)C(CCC(=O)[O-])NC(=O)c1ccc(Cl)c(Cl)c1.[Na+]` (configuration not stated) [Lorglumide sodium salt] to `CCCCC[C@H](O)CC(=O)CCc1ccc(O)c(OC)c1`, the “fraction of GFP-LC3-positive cells” value falls from 0.0541 to 0.0534.

Going from `Cc1[nH]c(=O)c(C#N)cc1-c1ccncc1` [Milrinone] to `COC(=O)Nc1nc2cc(C(=O)c3cccs3)ccc2[nH]1` [Nocodazole], the “fraction of GFP-LC3-positive cells” value rises from 0.0445 to 0.627.

Compared with `CC(N/C(=N/C#N)Nc1ccncc1)C(C)(C)C` (configuration not stated) [Pinacidil], `COC(=O)Nc1nc2cc(SC(C)C)ccc2[nH]1` [Methiazole] is higher in “fraction of GFP-LC3-positive cells” value: 0.0667 for the first, 0.499 for the second.

Going from `CN1CCN2c3ccccc3Cc3ccccc3C2C1.Cl` (configuration not stated) [Mianserine hydrochloride] to `O=C(O)CCc1nc(-c2ccccc2)c(-c2ccccc2)o1` [Oxaprozin], the “fraction of GFP-LC3-positive cells” value falls from 0.0536 to 0.047.

Compared with `CC(C)C[C@@H](C=O)NC(=O)[C@H](CC(C)C)NC(=O)[C@H](CC(C)C)NC(=O)OCc1ccccc1`, `CC(C)C[C@@H](C=O)NC(=O)[C@H](CC(C)C)NC(=O)OCc1ccccc1` is lower in “fraction of GFP-LC3-positive cells” value: 0.736 ± 0.077 for the first, 0.0921 for the second.

First: CCCC[C@@H](C=O)NC(=O)[C@H](CC(C)C)NC(=O)OCc1ccccc1
Second: CCCCc1ccc2[nH]c(NC(=O)OC)nc2c1 [Parbendazole]
The “fraction of GFP-LC3-positive cells” value of the first is lower: 0.088 for the first, 0.609 for the second.

Going from `CCCC[C@@H](C=O)NC(=O)[C@H](CC(C)C)NC(=O)OCc1ccccc1` [calpeptin] to `CCOC1O[C@H]([C@@H](COCc2ccccc2)OCc2ccccc2)[C@H](OCc2ccccc2)[C@H]1O` (some centres not stated) [Tribenoside], the “fraction of GFP-LC3-positive cells” value rises from 0.0616 to 0.102.

First: CC/C(=C(/CC)c1ccc(O)cc1)c1ccc(O)cc1 [Diethylstilbestrol]
Second: CC(C(=O)O)c1ccc(C(=O)c2cccs2)cc1 (configuration not stated) [Suprofen]
The “fraction of GFP-LC3-positive cells” value of the first is lower: 0.0323 for the first, 0.0679 for the second.

Compared with `O=C(/C=C/c1ccc(O)c(O)c1)O[C@@H]1C[C@](O)(C(=O)O)C[C@@H](O)[C@H]1O` [Chlorogenic acid], `O=C(O)/C=C/c1ccc(O)c(O)c1` [Caffeic acid] is lower in “fraction of GFP-LC3-positive cells” value: 0.0755 for the first, 0.0546 for the second.

Compared with `FC(F)(F)c1ccccc1-n1ccnc1`, `COC(=O)Nc1nc2cc(Sc3ccccc3)ccc2[nH]1` [Fenbendazole] is higher in “fraction of GFP-LC3-positive cells” value: 0.0512 for the first, 0.24 for the second.

Compared with `CC(C(=O)[O-])c1cccc(Oc2ccccc2)c1.CC(C(=O)[O-])c1cccc(Oc2ccccc2)c1.CC(C(=O)[O-])c1cccc(Oc2ccccc2)c1.O.O.[Ca+2]` (configuration not stated) [Fenoprofen calcium salt dihydrate], `C[N+](C)(CCOc1ccccc1)Cc1ccccc1.O=C([O-])c1cc2ccccc2cc1O` [Bephenium hydroxynaphthoate] is higher in “fraction of GFP-LC3-positive cells” value: 0.0249 for the first, 0.0458 for the second.

Going from `CCN(CC)CCOc1ccc(/C(=C(/Cl)c2ccccc2)c2ccccc2)cc1.O=C(O)CC(O)(CC(=O)O)C(=O)O` [Clomiphene citrate (Z,E)] to `O=C(O)c1ccc(C2=C3C=CC4=[N]3->[Mn+3]35<-[N]6=C(C=CC6=C(c6ccc(C(=O)O)cc6)c6ccc2[n]63)C(c2ccc(C(=O)O)cc2)=c2ccc([n]25)=C4c2ccc(C(=O)O)cc2)cc1.[Cl-]` (configuration not stated), the “fraction of GFP-LC3-positive cells” value rises from 0.0397 to 0.0485.

First: CCOc1ccc(Cc2nccc3cc(OCC)c(OCC)cc23)cc1OCC.Cl [Ethaverine hydrochloride]
Second: CCOC(=O)C1=C[C@]2(CC)CCCN3CCc4c(n1c1ccccc41)[C@@H]32 [Vinpocetine]
The “fraction of GFP-LC3-positive cells” value of the first is lower: 0.0346 for the first, 0.0378 for the second.

Going from `NCCc1c[nH]cn1` to `COC(=O)Nc1nc2cc(C(=O)c3cccs3)ccc2[nH]1` [nocodazole], the “fraction of GFP-LC3-positive cells” value rises from 0.0411 to 0.681.

For `CCCCCCCCCCCCCCCC(=O)NCCc1ccc(O)c(O)c1` [Palmitoyl dopamine], the “fraction of GFP-LC3-positive cells” value was 0.0673.

With `Cc1ccc(NC(=O)c2cccc(N(C)C)c2)cc1NC(=O)c1ccc(O)cc1` the “fraction of GFP-LC3-positive cells” value was 0.0842 and 0.161.
